Assay outcomes deposited in PubChem by National Center for Advancing Translational Sciences (NCATS).
Hits are enriched below; roughly 3.3% of the tested compounds scored in any of these assays.
Tb PYK inh – T. brucei pyruvate kinase inhibition; Q57TT1; TbPYK enzyme, Kinase-Glo Plus ATP luminescence, 45 min; Potency, µM (doses to about 76.8 µM), for inactives: at the top dose activity, negative = inhibition, hits mostly inhibitors; 410,000 tested, 0.12% active; also: % is scaled to controls: 0 for no effect and ±100 for the full control effect; nearly all actives have a fitted effect of over 50% in size
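In this concentration-response screen, enzyme-free wells defined baseline while DMSO plates tracked drift. Each reaction combined TbPYK, substrate, compound and 130 uM ADP for 45 min at room temperature. Kinase-Glo Plus luminescence gave the signal.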
SARS PLpro yeast – SARS-CoV PLP inhibition in yeast. Potency, µM (highest dose often 32.9 µM), for inactives: at the top dose activity, positive = growth rescue, most hits filed as activators. AID 485353. S. cerevisiae expressing SARS-CoV PLpro, growth rescue. 330,000 tested, 0.19% active; calls by dose curve; also: 0% is about no effect; nearly all actives have a fitted effect of over 55% in size
AmpC inh detg – AmpC beta-lactamase inhibition with detergent present. AmpC hydrolysis of nitrocefin, absorbance 480 nm, 0.01% Triton. Potency, µM (doses to about 114 µM), for inactives: top-dose activity change, negative = inhibition, actives largely listed as inhibitors. 370,000 tested, 0.041% active;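 also: 0% = no-compound wells and -100% = no-enzyme wells; nearly all actives have a fitted effect of over 25% in size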
Target sequence (P00811 whole entry, looked up): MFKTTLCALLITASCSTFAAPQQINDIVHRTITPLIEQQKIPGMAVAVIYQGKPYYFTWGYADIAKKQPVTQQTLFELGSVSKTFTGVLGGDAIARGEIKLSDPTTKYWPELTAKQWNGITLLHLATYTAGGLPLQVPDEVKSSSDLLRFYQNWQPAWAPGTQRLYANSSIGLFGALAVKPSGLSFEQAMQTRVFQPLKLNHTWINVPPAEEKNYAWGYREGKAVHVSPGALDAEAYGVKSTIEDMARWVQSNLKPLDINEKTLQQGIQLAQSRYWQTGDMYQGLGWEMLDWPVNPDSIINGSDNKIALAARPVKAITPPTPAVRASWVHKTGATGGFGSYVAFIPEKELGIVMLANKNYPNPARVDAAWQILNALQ
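20 mM phosphate pH 7.0 + 0.01% (detergent screen) or 0.0001% Triton X-100; 5.3 nM AmpC reagent; cpd preinc 15 min RT; nitrocefin (800 uM stock) to start; A480 q20 s × 4 min; Activity was normalised to no-enzyme and no-compound control wells.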
AmpC no deterg – inhibitors of E. coli AmpC beta-lactamase without detergent. 330,000 tested, 0.52% active. AmpC nitrocefin hydrolysis, absorbance 480 nm, 0.0001% Triton. P00811. AID 485341. Potency, µM (doses to about 57.1 µM), for inactives: at the highest dose activity change, negative = inhibition, actives largely listed as inhibitors;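 also: plate controls were no compound for no effect and no enzyme for full effect; nearly all actives have a fitted effect of over 20% in size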
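AmpC (5.3 nM in the dispensed reagent) in 20 mM phosphate pH 7.0 with 0.01% (detergent screen) or 0.0001% Triton X-100 was preincubated with compounds for 15 min at room temperature. Nitrocefin was then added from an 800 uM solution, and hydrolysis was followed at 480 nm.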
Sm TGR inh – S. mansoni TGR enzyme inhibition. Q962Y6. purified TGR, DTNB reduction, TNB absorbance 405 nm. Potency, µM (top dose mostly 114 µM), for the others: at the top dose activity change, negative = inhibition, usual class: inhibitors. 360,000 tested, 3% active; also: % is scaled to controls: 0 for no effect and ±100 for the full control effect; nearly all actives have a fitted effect of over 60% in size
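Kinetic colorimetric format: TGR-catalysed, NADPH-driven DTNB reduction monitored via TNB absorbance. Enzyme dispensed at 20 nM; compound exposure 15 min at room temperature before reaction start.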
RE007 growth inh – less growth of the S. pombe RE007 Vpr strain; S. pombe RE007 Vpr strain, BacTiter-Glo ATP luminescence, 24 h; Potency, µM (doses to about 92.2 µM), for inactives: top-dose activity change, negative = less growth, usual class: inhibitors; 360,000 tested, 0.21% active; AID 651644; active = well fitted falling curve with a large enough effect; inconclusive = small, poorly fitted or top-dose-only effect; inactive = no such curve, though single readings can be large or run the other way; also: % is scaled to controls: 0 for no effect and ±100 for the full control effect; nearly all actives have a fitted effect of over 50% in size
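Fission yeast strain RE007, carrying one chromosomally integrated HIV-1 vpr copy, was seeded at OD 0.01 in PMG+AL medium with 23 nL pinned compound. After 24 h at 30 °C and 99% humidity, viability was read by BacTiter-Glo luminescence.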
* = called active by the depositor; ? = inconclusive; · = no result given; [ ] = dose if it differs, or a comment. Unless noted, calls follow the shape of the dose curve; as a rule, active = well fitted curve in the direction sought with a large enough effect; inconclusive = small, poorly fitted or top-dose-only effect, or another doubt; inactive = no such curve, though single readings can be large; an effect the other way counts as inactive or inconclusive. Potency is read from the fitted curve at half-maximal effect.

SMILES	Tb PYK inh	SARS PLpro yeast	AmpC inh detg	AmpC no deterg	Sm TGR inh	RE007 growth inh
NNC(=O)CSc1cccc2cccnc12	-7%	-11%	0%	-8%	2%	0%
O=C(NC1CC1)C1CC(=O)N(c2cccc(Cl)c2)C1 (stereo not given)	-7%	1%	-3%	-43%	7.1µM*	-6%
O=C(C1=C[C@H](c2ccc(C(F)(F)F)cc2)C[C@H](OCCCCO)O1)N1CCN(Cc2ccccc2)CC1	-18%	-1%	-6%	188%	35µM*	4%
Cc1ccc(S(=O)(=O)N2CCN(Cc3noc(CCC(=O)N4CCCCC4)n3)CC2)c(C)c1	0%	·	-4%	·	-15%	·
CN(CC1CCOCC1)C(=O)CC1C(=O)NCCN1Cc1ccc(Cl)c(F)c1 (stereo not given)	-1%	1%	0%	38%	28µM*	5%
COC(=O)c1sccc1S(=O)(=O)N(CC(=O)NCc1ccccc1)c1ccccc1	-4%	·	-3%	·	-4%	·
COCCn1c(SCC(=O)c2ccc3c(c2)OCCO3)nnc1C(C)C	-16%	3%	0%	20%	?	-19%
O=C1CSC(c2ccncc2)N1Cc1ccco1 (stereo not given)	-19%	-1%	-14%	-19%	22µM*	-8%
CC(C)c1cnc2c(c1SCC(=O)Nc1cccc(F)c1)c(=O)n(C)c(=O)n2C	3%	·	8%	·	-2%	·
CCC(=O)OC1CCC2C3CCc4cc(O)ccc4C3CCC12C (stereo not given)	0%	·	·	·	·	·
COC(=O)C1=C(C)N(CCc2ccc(OC)c(OC)c2)C(=O)/C1=C\N(C)C	-18%	-3%	-2%	43%	7.9µM*	-20%
O=[N+]([O-])c1ccc(-n2nnnc2-c2ccccc2)c([N+](=O)[O-])c1	-6%	-24%	-8%	-7%	18µM*	·
Cc1ccc(-n2c(Cc3cccn3C)nnc2SCC(=O)N2CCN(c3ccccc3)CC2)cc1	-17%	-8%	?	151%	40µM*	-3%
O=C(c1ccc(-c2cccc(C(F)(F)F)c2)o1)N1CCOCC1	-3%	0%	?	35%	-14%	2%
Cc1ccc(C2=NN(C(=O)CCl)C(c3cccs3)C2)o1 (stereo not given)	-1%	-28%	-7%	-10%	3.2µM*	-1%
Cc1cccc(N2CCn3c2nc2c3c(=O)n(CCCc3ccccc3)c(=O)n2C)c1	2%	·	8%	·	-16%	·
O=C1CC(C(=O)N2CCC(N3CCC(C(=O)NC4CC4)CC3)CC2)c2ccccc21 (stereo not given)	1%	0%	-4%	38%	40µM*	-8%
O=C(N/N=C/c1sc(=O)n(-c2ccccc2)c1Cl)c1ccccc1	3%	-11%	-6%	-25%	?	-11%
O=C(Nc1ccc2oc(=O)ccc2c1)c1ccc(-c2cccc(Cl)c2)o1	5%	-1%	?	-21%	22µM*	9%
Cc1ccc(N/N=C2/CCCNC2=O)cc1	-7%	1%	-14%	-15%	32µM*	8%
CC(=O)Nc1ccc(S(=O)(=O)N(Cc2ccco2)CC2CCCO2)cc1 (stereo not given)	3%	4%	?	-9%	25µM*	30%
CCOc1ccccc1CNC(=O)CCc1cn(Cc2ccc(Cl)cc2)c2ccccc12	4%	·	21%	·	3%	·
O=C(NC1(C(=O)NC2CCCCC2)CCCCC1)c1ccccn1	-8%	-2%	-7%	-40%	1%	13%
Cc1cc(C)c2cc(C(c3nnnn3CC3CCCO3)N3CCN4CCCC4C3)c(=O)[nH]c2c1 (stereo not given)	-7%	5%	?	57%	22µM*	-2%
COc1cccc(CN(C)C(=O)c2cc(-c3ccc(F)cc3)nc3ccccc23)c1	1%	-1%	4%	-1%	2.2µM*	5%
SMILES	Tb PYK inh	SARS PLpro yeast	AmpC inh detg	AmpC no deterg	Sm TGR inh	RE007 growth inh
O=C1NC(=O)C(=Cc2ccc(N3CCOCC3)o2)C(=O)N1	-10%	-1%	-9%	-15%	?	-14%
CC1CCN(c2oc(-c3cccs3)nc2S(=O)(=O)c2ccc(Cl)cc2)CC1	-7%	·	27%	·	2%	·
CC[C@@H](C)[C@H](NC(=O)OC(C)(C)C)c1nnc(S(=O)(=O)Cc2cc(C)ccc2C)o1	-13%	-23%	11µM*	?	2.8µM*	?
CCCCC(c1nnnn1CS(=O)(=O)c1ccc(C)cc1)N1CCN(C)CC1 (stereo not given)	2%	-1%	-3%	107%	10µM*	0%
Cc1cc2cc(CN(Cc3ccco3)S(=O)(=O)c3c(C)ccc4nsnc34)c(=O)[nH]c2cc1C	-3%	14%	-5%	-14%	45µM*	-5%
C#CCNC(=O)C1=C[C@H](c2ccc(C(F)(F)F)cc2)C[C@H](OCc2ccc(CO)cc2)O1	-9%	-3%	-2%	99%	40µM*	-8%
COc1cc(/C=C2\CCCc3c2nc2ccccc2c3C(=O)O)cc([N+](=O)[O-])c1O	3%	0%	-2%	-20%	-23%	-5%
O=C(c1ccccc1)c1ccc2nc(N3CCN(C(=O)c4ccco4)CC3)c3nncn3c2c1	4%	-1%	-8%	10%	45µM*	-1%
Cc1ccc(NC(=O)c2cc(-c3ccco3)nc3ccccc23)cc1S(=O)(=O)N1CCOCC1	-2%	0%	-1%	-13%	45µM*	-12%
COc1cc(CN(C)CC(=O)c2[nH]c(C)c(C(C)=O)c2C)ccc1OC(F)F	3%	10%	-3%	-5%	22µM*	-8%
CCOc1cc(/C=C2/C(=O)NC(=O)N(c3ccc(CC)cc3)C2=O)ccc1OC(=O)c1cccs1	-15%	-1%	-3%	-41%	35µM*	1%
CC(NC(=O)c1cccc(OC2CCN(C3CCN(C)CC3)CC2)c1)c1ccccc1 (stereo not given)	0%	28%	4%	19%	14µM*	-1%
Cn1nnnc1SCC(=O)c1ccc(Br)s1	-12%	-11%	-3%	-32%	-1%	-10%
CCC(C)[C@H](NC(=O)[C@@H]1CSC2c3ccccc3C(=O)N21)C(=O)NC1CCCC1 (stereo not given in full)	-2%	19%	6%	-30%	-12%	-6%
O=[N+]([O-])c1cccc(-c2ccc(/C=N/NC(=S)NCc3ccco3)o2)c1	-5%	3%	-4%	8.9µM*	-27%	0%
Cc1csc2nc(COC(=O)c3cccc(NC(=O)COc4ccc(Cl)cc4)c3)cc(=O)n12	6%	·	8%	·	5%	·
COCCN1C=C2C(=O)C(C)(OC(=O)C3CCCC3)C(=O)C(c3ccccc3)=C2C=C1CCCC(=O)OC (stereo not given)	1%	0%	-7%	32%	14µM*	-10%
COc1cccc(OCCCCn2c(-c3ccc(Cl)cc3)nc3ccccc3c2=O)c1	-2%	·	-11%	·	-6%	·
CCc1ccc(N/C(SC)=C(/C#N)C(N)=O)cc1	2%	6%	-7%	-10%	-28%	19%
CCS(=O)(=O)N1CC(=O)N(c2ccc(C)c(C)c2)C(C)(C(=O)NC2CCCCC2)C1 (stereo not given)	2%[15.4 µM]	·	16%	·	8%	·
COc1ccc(CCNC(=O)C(=O)NCC(c2ccco2)S(=O)(=O)c2ccc(C)cc2)cc1 (stereo not given)	-6%	·	-1%	·	-25%	·
